Values joined by “and” are separate entries in the source; they are usually repeats but may differ in a detail not shown here. Equal values may be shown once. The campaign covered roughly 5,500 compounds. About 2,000 (36%) were called active. About 18% were inconclusive and are not listed. Rule as the data show it: active = normalized growth mostly below about 0.91 (no sharp cut-off); inconclusive = no clear call, values can overlap the other calls; inactive = mostly above about 0.92. The list shows a part of the results.
Assay: chemical genetic growth profiling, strain panel (AID 1159580);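 also: tested at 20 µM; growth read once vehicle control cultures reached saturation at 30 °C; 1 = growth at the plate median or of vehicle wells; lower values mean less growth of the strain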
Details: S. cerevisiae deletion strains, growth OD

Measured: normalized growth

Cc1cc(C)cc(OCC2CNC(=O)O2)c1 (stereo unspecified)
inactive: locus YAL013W, strain DEP1, active compounds read low 1.01 | locus YAL021C, strain ccr4, active compounds read low 0.995 | locus YAL026C, strain drs2, active compounds read low 0.977 | locus YAL030W, strain snc1, active compounds read low 0.984 | locus YBL061C, strain skt5, active compounds read low 0.97 | locus YBR009C, strain hhf1, active compounds read low 0.985 | locus YBR021W, strain FUR4, active compounds read low 1.02 | locus YBR023C, strain chs3, active compounds read low 0.972 | locus YBR171W, strain sec66, active compounds read low 0.963 | locus YBR229C, strain ROT2, active compounds read low 1 | locus YBR231C, strain swc5, active compounds read low 0.992 | locus YBR279W, strain paf1, active compounds read low 0.969 | locus YCL011C, strain gbp2, active compounds read low 0.977 | locus YCL016C, strain dcc1, active compounds read low 0.979 | locus YCL029C, strain bik1, active compounds read low 1.01 | locus YCL061C, strain MRC1, active compounds read low 0.973 | locus YCL069W, strain vba3, active compounds read low 0.975 | locus YCR088W, strain abp1, active compounds read low 0.977 | locus YDL005C, strain med2, active compounds read low 0.97 | locus YDL035C, strain GPR1, active compounds read low 1.02 | locus YDL040C, strain nat1, active compounds read low 0.972 | locus YDL074C, strain BRE1, active compounds read low 1.03 | locus YDL101C, strain DUN1, active compounds read low 1.02 | locus YDL134C, strain PPH21, active compounds read low 1.02 | locus YDL185W, strain tfp1, active compounds read low 1.02 | locus YDL192W, strain arf1, active compounds read low 1.01 | locus YDR001C, strain nth1, active compounds read low 0.979 | locus YDR069C, strain doa4, active compounds read low 0.986 | locus YDR101C, strain arx1, active compounds read low 1.01 | locus YDR137W, strain rgp1, active compounds read low 0.92 | locus YDR150W, strain NUM1, active compounds read low 1.02 | locus YDR159W, strain sac3, active compounds read low 0.986 | locus YDR162C, strain NBP2, active compounds read low 1.03 | locus YDR195W, strain ref2 0.97 | locus YDR297W, strain sur2, active compounds read low 0.976 | locus YDR318W, strain mcm21, active compounds read low 1.02 | locus YDR334W, strain swr1, active compounds read low 0.966 | locus YDR335W, strain msn5, active compounds read low 0.971 | locus YDR388W, active compounds read low 1.01 | locus YDR392W, strain spt3, active compounds read low 0.983 | locus YDR502C, strain sam2, active compounds read low 1.02 | locus YEL003W, strain gim4, active compounds read low 0.981 | locus YEL037C, strain rad23, active compounds read low 0.979 | locus YEL061C, strain CIN8 (second series), active compounds read low 0.966 | locus YEL061C, strain CIN8, active compounds read low 1 | locus YER015W, strain faa2, active compounds read low 0.982 | locus YER016W, strain bim1, active compounds read low 0.983 | locus YER110C, active compounds read low 1.01 | locus YER111C, strain swi4, active compounds read low 0.971 | locus YER155C, strain BEM2 (second series), active compounds read low 0.972 | locus YER155C, strain BEM2, active compounds read low 1.02 | locus YER167W, strain BCK2, active compounds read low 1.02 | locus YGL078C, strain dbp3, active compounds read low 1.01 | locus YGL086W, strain mad1, active compounds read low 1.01 | locus YGL167C, strain pmr1, active compounds read low 0.971 | locus YGL173C, strain kem1, active compounds read low 0.966 | locus YGL227W, strain vid30, active compounds read low 0.972 | locus YGL240W, strain doc1, active compounds read low 0.976 | locus YGL248W, strain PDE1, active compounds read low 1.01 | locus YGL253W, strain hxk2, active compounds read low 0.97 | locus YGR078C, strain PAC10, active compounds read low 1.01 | locus YGR135W, strain pre9, active compounds read low 0.998 | locus YGR229C, strain SMI1, active compounds read low 1.02 | locus YGR252W, strain gcn5, active compounds read low 1 | locus YHR013C, strain ard1, active compounds read low 0.928 | locus YHR027C, strain rpn1, active compounds read low 0.964 | locus YHR030C, strain SLT2, active compounds read low 1.01 and 1.04 | locus YHR079C, strain IRE1 (second series), active compounds read low 1.02 | locus YHR079C, strain IRE1, active compounds read low 1.05 | locus YHR094C, strain hxt1, active compounds read low 1.02 | locus YHR129C, strain ARP1, active compounds read low 1.02 | locus YHR142W, strain chs7, active compounds read low 0.968 | locus YHR200W, strain rpn10, active compounds read low 1.02 | locus YIL066C, strain RNR3, active compounds read low 1.02 | locus YIL073C, strain SPO22, active compounds read low 1.03 | locus YIL125W, strain kgd1, active compounds read low 1.01 | locus YIR030C, strain dcg1, active compounds read low 1.02 | locus YJL092W, strain hpr5, active compounds read low 0.972 | locus YJL095W, strain BCK1 (second series), active compounds read low 0.971 | locus YJL095W, strain BCK1, active compounds read low 1.01 and 1.02 | locus YJL115W, strain asf1, active compounds read low 0.965 | locus YJL129C, strain trk1, active compounds read low 0.974 | locus YJL134W, strain LCB3, active compounds read low 1.02 | locus YJL154C, strain vps35, active compounds read low 0.973 | locus YJL164C, strain tpk1, active compounds read low 0.98 | locus YJL166W, strain qcr8, active compounds read low 0.981 | locus YJL168C, strain set2, active compounds read low 1.02 | locus YJL187C, strain SWE1 (second series), active compounds read low 1.01 | locus YJL187C, strain SWE1, active compounds read low 0.982 | locus YJR043C, strain POL32, active compounds read low 1.02 | locus YJR066W, strain TOR1, active compounds read low 0.99

Source: PubChem BioAssay AID1159580 (chemical genetic matrix, 2015)
